Entries with a potency or affinity are not part of this list. Inconclusive results are not listed. The source made the active and inactive calls. How the calls were made is not given here.
Experiment: OVCAR-3 cell viability loss – plate reader, dry powder samples, PAX8 inhibitor project, dose response (AID 743044)
Details: NIH:OVCAR-3 ovarian cancer cell viability; max activity: at 35 µM, hits give low values unless noted; series mostly up to 50 µM

| Compound | max activity | outcome |
| --- | --- | --- |
| C[C@@H]1CN([C@@H](C)CO)C(=O)c2cc(NC(=O)Nc3cccc4ccccc34)ccc2O[C@@H]1CN(C)Cc1ccc2c(c1)OCO2 | 8.89% (inactive) | – |
| C[C@@H]1CN([C@H](C)CO)C(=O)c2cc(NS(=O)(=O)c3ccc(F)cc3)ccc2O[C@@H](C)CCCCO[C@H]1CN(C)Cc1ccccc1 | 22.1% [at 1 µM, hits give low values] (inactive) | – |
| N#C[C@H]1[C@H](c2ccc(C#CC3CCCCC3)cc2)[C@H](CO)N1C(=O)Nc1ccc(F)cc1 | -34% [at 0.5 µM, hits give low values] (inactive) | – |
| N#Cc1cccc(-c2ccc3c(c2)[C@@H]2[C@@H](CCN2S(=O)(=O)c2ccc(F)cc2)[C@@H](CO)N3)c1 | 5.91% (inactive) | – |
| CCCN(C)C[C@H]1OCCCC[C@@H](C)Oc2ccc(NC(=O)c3ccccc3)cc2C(=O)N([C@H](C)CO)C[C@H]1C | 25.8% [at 0.5 µM, hits give low values] (inactive) | – |
| C[C@H]1CCCCO[C@H](CN(C)S(=O)(=O)c2ccc(Cl)cc2)[C@@H](C)CN([C@@H](C)CO)C(=O)c2cc(NS(=O)(=O)c3ccc(F)cc3)ccc2O1 | -9.44% [at 4.2 µM, hits give low values] (inactive) | – |
| C[C@@H]1CCCCO[C@@H](CN(C)Cc2ccc(Cl)c(Cl)c2)[C@H](C)CN([C@@H](C)CO)C(=O)c2cc(NC(=O)Nc3ccccc3)ccc2O1 | 10.2% [at 16 µM, hits give low values] (inactive) | – |
| C[C@@H]1CN([C@H](C)CO)C(=O)c2cc(NS(=O)(=O)c3ccc(Cl)cc3)ccc2O[C@@H](C)CCCCO[C@H]1CN(C)C(=O)C1CCCCC1 | -15.5% [at 0.56 µM, hits give low values] (inactive) | – |
| C[C@@H]1CN([C@H](C)CO)C(=O)c2cc(NC(=O)Nc3ccc(F)cc3)ccc2O[C@@H](C)CCCCO[C@H]1CN(C)S(=O)(=O)c1ccc(F)cc1 | -9.65% [at 0.5 µM, hits give low values] (inactive) | – |
| C[C@H](CO)N1C[C@H](C)[C@@H](CN(C)Cc2ccc(Cl)c(Cl)c2)OCCCC[C@H](C)Oc2ccc(NC(=O)Nc3ccc(C(F)(F)F)cc3)cc2C1=O | 35.5% [at 2.1 µM, hits give low values] (inactive) | – |
| CC(C)CC#Cc1ccc([C@@H]2[C@@H](CO)N3CCCCN(S(=O)(=O)c4ccc(F)cc4)C[C@H]23)cc1 | 15.4% [at 16 µM, hits give low values] (inactive) | – |
| Cc1noc(C)c1S(=O)(=O)Nc1ccc2c(c1)C(=O)N([C@@H](C)CO)C[C@H](C)[C@H](CN(C)C(=O)Nc1ccc(C(F)(F)F)cc1)OCCCC[C@H](C)O2 | -38.6% (inactive) | – |
| COc1cccc(S(=O)(=O)N2CC[C@@H]3[C@H](CO)Nc4ccc(C5=CCCCC5)cc4[C@@H]32)c1 | 12.1% [at 0.5 µM, hits give low values] (inactive) | – |
| Cc1noc(C)c1S(=O)(=O)N(C)C[C@H]1OCCCC[C@@H](C)Oc2ccc(NS(=O)(=O)c3ccc(Cl)cc3)cc2C(=O)N([C@@H](C)CO)C[C@H]1C | -28.8% [at 2.1 µM, hits give low values] (inactive) | – |
| Cc1ccc(S(=O)(=O)N(C)C[C@@H]2OCCCC[C@H](C)Oc3ccc(NS(=O)(=O)c4ccc(Cl)cc4)cc3C(=O)N([C@H](C)CO)C[C@H]2C)cc1 | 19.8% [at 0.5 µM, hits give low values] (inactive) | – |
| C[C@@H]1CN([C@H](C)CO)C(=O)c2c(c3ccccc3n2C)-c2ccccc2CO[C@H]1CN(C)S(=O)(=O)c1cccc(F)c1 | -15.8% [at 0.26 µM, hits give low values] (inactive) | – |
| C[C@@H]1CN([C@@H](C)CO)C(=O)Cc2cc(NC(=O)Nc3ccc(C(F)(F)F)cc3)ccc2O[C@H]1CN(C)S(=O)(=O)c1ccc(F)cc1 | 16.6% [at 1 µM, hits give low values] (inactive) | – |
| O=C(Nc1ccc(F)cc1)N1CCCCN2[C@@H](CO)[C@@H](c3ccc(-c4cccc(F)c4)cc3)[C@@H]2C1 | -20% (inactive) | – |
| O=C(CN1C(=O)c2ccccc2S1(=O)=O)c1ccccc1Cl | – | inactive |
| C[C@H](CO)N1C[C@H](C)[C@H](CN(C)Cc2ccc(Cl)c(Cl)c2)OCCCC[C@H](C)Oc2ccc(NC(=O)Nc3ccccc3)cc2C1=O | -25.9% [at 0.26 µM, hits give low values] (inactive) | – |
